# Data taken from PubChem BioAssay (Tox21).
# Inconclusive results are not listed. Entries that show only a call come without a potency. Active and inactive are the calls of the source. Calls come from the whole dose curve.
# Molecular target: Beta-2 adrenergic receptor (Homo sapiens) (UniProt P07550)
# Assay: Adrenergic beta2 receptor (ADRB2) small molecule agonists, cell-based qHTS assay (AID 1963593);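 note: CHO cells stably overexpressing human ADRB2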
# Conditions: CHO-ADRB2 cells, cAMP HTRF, 30 min; series mostly up to 42.5 µM
# Method in brief: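 CHO cells stably over-expressing ADRB2 were plated overnight at 37C, then dosed with compounds plus a stimulation mix containing 100uM IBMX and 25uM Ro-20-1724 for 0.5hr at room temperature. cAMP was measured by HTRF competition, 1hr.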
# Beta-2 adrenergic receptor (Homo sapiens), sequence (P07550 whole entry, looked up): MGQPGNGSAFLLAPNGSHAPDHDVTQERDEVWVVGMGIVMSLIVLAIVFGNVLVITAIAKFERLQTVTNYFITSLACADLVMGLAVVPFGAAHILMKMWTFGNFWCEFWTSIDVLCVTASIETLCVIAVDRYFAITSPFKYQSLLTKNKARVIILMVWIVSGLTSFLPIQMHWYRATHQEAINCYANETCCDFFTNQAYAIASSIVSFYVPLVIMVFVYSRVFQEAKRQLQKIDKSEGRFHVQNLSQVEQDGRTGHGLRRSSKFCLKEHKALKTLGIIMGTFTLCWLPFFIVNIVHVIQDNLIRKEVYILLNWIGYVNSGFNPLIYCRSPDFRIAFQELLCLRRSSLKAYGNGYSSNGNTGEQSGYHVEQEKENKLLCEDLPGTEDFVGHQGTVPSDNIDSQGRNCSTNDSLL
row,Compound,Potency
1,CC(C)(C)C(=O)Oc1ccc(S(=O)(=O)Nc2ccccc2C(=O)NCC(=O)O)cc1,inactive
2,CC(C)=NNC(N)=S,inactive
3,CCOc1cc(OCC)c(C(=O)CCC(=O)O)cc1OCC,inactive
4,COc1cccc(-c2ccc(/C=C\CN3CCCCCC3)cc2Cl)c1,inactive
5,CCCCCCCCCCOC(C)=O,inactive
6,CC(CN1CC(=O)NC(=O)C1)N1CC(=O)NC(=O)C1 (stereo unspecified),inactive
7,CC(C)(C)N,inactive
8,CC[C@H]1OC(=O)[C@H](C)[C@@H](O[C@H]2C[C@@](C)(OC)[C@@H](O)[C@H](C)O2)[C@H](C)[C@@H](O[C@@H]2O[C@H](C)C[C@H](N(C)C)[C@H]2O)[C@](C)(O)C[C@@H](C)C(=O)[C@H](C)[C@@H](O)[C@]1(C)O,inactive
9,Cc1ncc([N+](=O)[O-])n1CC(C)O (stereo unspecified),inactive
10,CCC(=O)c1c(O)cc(O)cc1O,inactive
11,C[C@@H]1CN(CCCn2c3ccccc3c3ccccc32)C[C@H](C)N1,inactive
12,CC(C)[C@H](N)C(=O)OCCOCn1cnc2c(=O)[nH]c(N)nc21,inactive
13,CC(C)=CC(=O)C=C(C)C,inactive
14,CCN(CC)CCNc1ccc(CNC=O)c2sc3ccc(OC)cc3c(=O)c12,inactive
15,O=C1OCc2ccccc21,inactive
16,CCCCCCCC/C=C\CCCCCCCC(=O)OC,inactive
17,CN(C(=O)CCCOc1ccc2[nH]c(=O)ccc2c1)C1CCCCC1,inactive
18,CCCCCCCCCCCC(=O)Cl,inactive
19,CC(C)CC(C)CC(C)CC(C)COC(=O)c1ccccc1C(=O)OCC(C)CC(C)CC(C)CC(C)C (stereo unspecified),inactive
20,CCCCCCC(CCCCCCCCCCC(=O)OCC(COC(C)=O)OC(C)=O)OC(C)=O (stereo unspecified),inactive
21,C#CC(C)N(C)C(=O)Nc1ccc(Cl)cc1 (stereo unspecified),inactive
22,COc1cc(OC)cc(OC)c1,inactive
23,CCCCCCC(CO)CCCC (stereo unspecified),inactive
24,CC(C)CCOC(=O)CC(C)C,inactive
25,CCCCCCCCCCCCS(=O)(=O)Cl,inactive
26,CCCCCCc1ccc(N)cc1,inactive

row,Compound,Potency
1,CCN(CC)C(=O)N1CCN(C)CC1,inactive
2,Nc1[nH]c(=O)ncc1F,inactive
3,COCC(=O)Nc1c(I)c(C(=O)NCC(O)CO)c(I)c(C(=O)N(C)CC(O)CO)c1I (stereo unspecified),inactive
4,CCOC(=O)/C=C/C(=O)O,inactive
5,O=C(O)CCC(=O)OC[C@@H](NC(=O)C(Cl)Cl)[C@H](O)c1ccc([N+](=O)[O-])cc1,inactive
6,C=C(C)C(=O)OCC1CCCO1 (stereo unspecified),inactive
7,CCCCCCCCCCCC(=O)NCCCN(C)C,inactive
8,CCCCOc1ccc(OCCCN2CCOCC2)cc1,inactive
9,CC(C)CCCCCCc1ccc(OCCOCCO)cc1,inactive
10,COC(=O)C(C)O (stereo unspecified),inactive
11,O=C(O)c1cc(C(=O)O)c(C(=O)O)cc1C(=O)O,inactive
12,CCOc1cc(OCC)c(C(C)=O)cc1OCC,inactive
13,CCCCCCCCCCCCCCCCOP(=O)([O-])OCC[N+](C)(C)C,inactive
14,O=C(O)CCSCCC(=O)O,inactive
15,COc1cc(O)cc(O)c1,inactive
16,O=[N+]([O-])c1ccc(/C=N\O)o1,inactive
17,CC(C)C[C@H](NC(=O)[C@H](CCc1ccccc1)NC(=O)CN1CCOCC1)C(=O)N[C@@H](Cc1ccccc1)C(=O)N[C@@H](CC(C)C)C(=O)[C@@]1(C)CO1,inactive
18,O=c1c(O)c(-c2ccc(O)cc2O)oc2cc(O)cc(O)c12,inactive
19,CO[Si](CCCS)(OC)OC,inactive
20,Oc1cccc2[nH]ccc12,inactive
21,COc1ccccc1Oc1c(NS(=O)(=O)c2ccc(C(C)(C)C)cc2)nc(-c2ncccn2)nc1OCCO,inactive
22,CCOCC(O)COc1ccc(NC(=O)CC[S+](C)C)cc1 (stereo unspecified),inactive
23,CC(C)c1ccc2oc3nc(N)c(C(=O)O)cc3c(=O)c2c1,inactive
24,CC1(C)[C@H]2CC[C@]1(C)C(=O)C2,inactive
25,O=Cc1cccc(Br)c1,inactive
